PubChem BioAssay AID2796 (The Scripps Research Institute Molecular Screening Center, 2010)
The campaign covered roughly 320,000 compounds. About 8,000 (2.5%) were called active. The sample holds actives, similar compounds and a random draw of the others, so the mix is not that of the screen. Unmarked numbers belong to inactive results. Cut-off read from the data, not from the text of the source: active = activation above about 47%; inactive = the rest.

target: Aryl hydrocarbon receptor (Homo sapiens) (UniProt P35869); assay: AHR activators, primary screen, cell-based, luminescence, luciferase reporter, human (AID 2796); conditions: AHR-responsive luciferase reporter cells, at 5 µM, active compounds read high;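 note: 0% = vehicle wells and 100% = reference agonist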
Sequence (P35869 whole entry, looked up): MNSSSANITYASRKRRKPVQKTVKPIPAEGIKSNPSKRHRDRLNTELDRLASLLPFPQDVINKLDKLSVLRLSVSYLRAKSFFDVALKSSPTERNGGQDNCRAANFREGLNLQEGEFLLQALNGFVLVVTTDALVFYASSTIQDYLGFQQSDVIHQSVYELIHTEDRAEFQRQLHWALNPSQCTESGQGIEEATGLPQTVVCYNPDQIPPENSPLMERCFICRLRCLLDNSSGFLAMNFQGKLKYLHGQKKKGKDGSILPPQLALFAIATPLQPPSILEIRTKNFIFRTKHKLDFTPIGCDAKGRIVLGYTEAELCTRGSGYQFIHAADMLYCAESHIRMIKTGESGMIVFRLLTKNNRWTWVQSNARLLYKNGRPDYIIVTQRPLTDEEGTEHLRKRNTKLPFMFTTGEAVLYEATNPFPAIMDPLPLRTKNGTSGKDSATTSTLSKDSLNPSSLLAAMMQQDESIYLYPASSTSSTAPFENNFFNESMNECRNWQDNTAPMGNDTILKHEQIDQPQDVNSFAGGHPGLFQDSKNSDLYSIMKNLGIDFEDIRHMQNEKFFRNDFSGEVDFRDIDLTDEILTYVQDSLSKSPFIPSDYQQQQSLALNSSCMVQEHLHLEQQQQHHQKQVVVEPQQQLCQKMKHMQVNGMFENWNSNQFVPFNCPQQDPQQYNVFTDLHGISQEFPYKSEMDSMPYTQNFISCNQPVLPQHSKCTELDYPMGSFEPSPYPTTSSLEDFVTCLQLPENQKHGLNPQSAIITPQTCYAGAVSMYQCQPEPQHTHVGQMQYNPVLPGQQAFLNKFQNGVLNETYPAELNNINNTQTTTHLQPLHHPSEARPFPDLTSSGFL

| Compound | activation |
| --- | --- |
| O=C(c1snnc1-c1ccccc1)N1CCOCC1 | 2.54% |
| CNC(=O)Nc1cc(C(C)(C)C)no1 | 1.28% |
| CCn1c(=O)c(C(=O)NCc2ccc3c(c2)OCO3)c(O)c2ccccc21 | 1.55% |
| CCOCCCNc1nc(-c2ccccc2)nc2ccccc12 | 13.5% |
| CC(C)C(C(=O)NC1CCCCC1)N(CC1CCCO1)C(=O)CNS(=O)(=O)c1ccc(F)cc1 (stereo not given) | -1.33% |
| Clc1ccc(-c2cc(C3CCNCC3)[nH]n2)c(Cl)c1 | -7.18% |
| C=CCN(CC=C)S(=O)(=O)c1ccc(C(=O)Nc2nc3c(s2)CCc2ccccc2-3)cc1 | 50.7% (active) |
| O=C(C[C@@H]1C/C=C\CCC(=O)OC[C@@H]2CCCN2C1=O)NCCO | 2.28% |
| CC(C)N1C(=S)SC(C)(C)C1n1oc(=O)n(-c2ccc(Cl)c(Cl)c2)c1=O (stereo not given) | 7.15% |
| O=C1Nc2ccc(Br)cc2/C1=N/N=C/C1=C(N2CCOCC2)C(=C\c2ccccc2)/CC1 | 22.3% |
| COc1ccc(Cl)cc1NC(=O)CN(C)C(=O)CCCc1c[nH]c2ccccc12 | 51.8% (active) |
| COc1ccccc1C(=O)Nn1c(-c2cccs2)nc2ccccc2c1=O | 13.9% |
| CCCn1cc(S(=O)(=O)c2ccc(C)cc2)c(=O)c2cc(OCC)ccc21 | -2.12% |
| NC(=O)c1c(Nc2nc3c(F)cccc3s2)sc2c1CCCC2 | 52.5% (active) |
| COCC(=O)Nc1c(C(=O)N2CCCC2)oc2ccccc12 | 74.5% (active) |
| Cc1nc2sc(C(=O)c3ccccc3)c(N)c2c2c1CCCC2 | 85.3% (active) |
| CCOc1ccccc1CN1CCN(C2CCC2)CC1CCO (stereo not given) | -2.26% |
| COc1cc(/C=N/N=C(\N)c2nonc2N)cc(OC)c1OC | 91.3% (active) |
| COc1ccc(Nc2ncc(F)c(N3CCOCC3)n2)cc1 | 22.4% |
| COc1ccccc1NC(=O)Nc1nc(CC(=O)Nc2ccccc2F)cs1 | 25% |
| Cn1nccc1NC(=O)Nc1ccc(OC(F)(F)F)cc1 | 3.12% |
| CCn1c2ccccc2c2cc(NC(=O)COC(=O)c3ccccc3Br)ccc21 | 62.5% (active) |
| Cc1ccc(Cl)cc1NC(=O)COC(=O)C1CCCCC1 | 0.36% |
| O=C(Nc1cc(S(=O)(=O)N2CCCCC2)ccc1Cl)C1COc2ccccc2O1 (stereo not given) | 0.26% |
| COc1ccc(OC)c(/C=N/NC(=O)c2ccc[n+](CC(=O)c3ccccc3)c2)c1 | 12.9% |

| Compound | activation |
| --- | --- |
| CCC(=O)Nc1nc(C)c(C(=O)Nc2cccc(Cl)c2)s1 | 7.61% |
| C=CCNc1nc(N)c(C(=C(C#N)C#N)c2ccccc2)s1 | 5.13% |
| c1ccc(-n2nc3ccccc3n2)cc1 | -5.11% |
| O=C(Nc1cccc(Cl)c1)C1CCCN(c2cnccn2)C1 (stereo not given) | 82.4% (active) |
| O=C(/C=C/c1ccccc1)N/C(=C/c1ccccc1)C(=O)Nc1ccccc1O | 74.4% (active) |
| COc1ccc(N2CCN(C(=O)Cn3cnc4sc(C)c(S(=O)(=O)N5CCOCC5)c4c3=O)CC2)cc1 | -4.91% |
| Cc1ccc2nc(-c3ccc(NC(=O)c4cccnc4)cc3)oc2c1 | -9.23% |
| C=CCSc1nnc(Cn2c(=O)sc3ccccc32)n1C | 0.37% |
| CC(Sc1nnc(C2CC2)n1C1CC1)C(=O)Nc1ccc(C(N)=O)cc1 (stereo not given) | -0.58% |
| O=C(CCC(=O)NNc1nc2ccccc2c2nc(-c3ccccc3)nn12)NCCCN1CCCC1=O | 55.5% (active) |
| Cc1ccc(N(C(=O)c2sc(C)nc2C)C(C(=O)NC(C)(C)C)c2ccncc2)cc1 (stereo not given) | -0.51% |
| O=C(Cn1nc(CNc2ccc(Cl)cc2)[n+]2c1CCCCC2)c1ccc(Cl)cc1 | 28.6% |
| NC(=O)c1c(NC(=O)CSc2nnc(-c3ccco3)n2N)sc2c1CCCC2 | 19.8% |
| CC1CCN(Cc2nc(-c3ccc(Cl)cc3)no2)CC1 | -0.15% |
| O=C(Nc1ccccc1)c1cc2ccccc2[nH]1 | 160% (active) |
| O=C(CNC(=O)c1ccc2ccccc2c1)Nc1ncccc1O | 10.7% |
| COc1ccc(C(=O)NC(=S)N2CCNC(=O)C2CC(=O)OC(C)C)cc1 (stereo not given) | 5.47% |
| COc1ccc(Cc2nnc(NC(=O)c3cc(OC)c(OC)c(OC)c3)s2)cc1OC | 0.25% |
| COc1cccc(NC(=O)COc2cc(C)cc3oc(=O)cc(C)c23)c1 | 12.3% |
| Cc1cnc(C(=O)OCC(=O)Nc2ccc(Cl)cc2Cl)cn1 | 2.01% |
| Cc1nc(-c2ccc(Cl)cc2)sc1C(=O)NN | 10.3% |
| CC1CCCCC1NCC(=O)Nc1ccccc1C(=O)Nc1ccccc1 (stereo not given) | -0.06% |
| Clc1ccc(Nc2nc(-c3cccs3)cs2)nc1 | 96.2% (active) |
| C(=N/Nc1cc(N2CCOCC2)nc(N2CCOCC2)n1)/c1ccccc1 | -0.44% |
| O=C(/C=C/Sc1ncn[nH]1)c1ccc(Cl)cc1 | 0.35% |

| Compound | activation |
| --- | --- |
| C#CCSc1nnc(-c2sc3ccccc3c2Cl)o1 | 89.2% (active) |
| Clc1ccc(CSc2nnc([C@@H]3CCCN3)o2)cc1 | 0.21% |
| CCNC(=O)NNC(=O)C1CC(c2cccs2)=NO1 (stereo not given) | 3.35% |
| COC(=O)c1c(NC(=O)CN2C(=O)NC(CCc3ccccc3)C2=O)sc2c1CCCCC2 (stereo not given) | 6.43% |
| CCOC(=O)CCP(=O)(O)C(O)(c1ccccc1)c1ccccc1 | -2.52% |
| COc1ccc(NCCc2ccccn2)cc1 | 4.86% |
| Cc1cc(C)c(NC(=O)CN2CCOCCOCCOCCOCC2)c(C)c1 | 0.35% |
| Fc1ccc(-c2ccc(NCCN3CCOCC3)nn2)cc1 | 2.58% |
| Oc1ccc(C2Nc3cccc4cccc(c34)N2)cc1 | 9.92% |
| COc1cc2[nH]c(=S)n(Cc3ccc(F)cc3)c(=O)c2cc1OC | 0.4% |
| CCOC(=O)c1ccc(-c2ccc(C(=O)Nc3cccnc3)o2)cc1 | 48.9% (active) |
| COc1ccccc1Nc1ncnc2c1oc1ccccc12 | 86.1% (active) |
| CC(C)C(=O)Nc1c(C(=O)c2ccc(F)cc2)oc2ccccc12 | 132% (active) |
| CCC(CC)COC(=O)C1=C(C)NC(=O)NC1c1ccc([N+](=O)[O-])cc1 (stereo not given) | -3.02% |
| Fc1ccccc1/C=N/n1c(-c2cccnc2)n[nH]c1=S | 5.29% |
| COc1ccccc1C(=O)NCC(=O)OCC(=O)NNC(=O)c1ccc(Br)cc1 | 0.52% |
| OCCCNc1nccc(-c2cc(Nc3cccc(Cl)c3)ncn2)n1 | -11.1% |
| CCC(C(=O)N1CCN(S(=O)(=O)c2sc(C(=O)O)c(C)c2C(=O)O)CC1)c1ccccc1 (stereo not given) | -0.9% |
| Cc1ccc(NC(=O)C2CCC(C(C)(C)C)CC2)cc1S(=O)(=O)N1CCOCC1 (stereo not given) | 1.24% |
| CCSc1nc2c(c(=O)[nH]1)C(c1cccnc1)C(C(=O)OC(C)C)=C(C)N2 (stereo not given) | 0.13% |
| O=C(CN1CCN(S(=O)(=O)c2ccc(Cl)s2)CC1)NCc1ccc(Cl)cc1 | -0.6% |
| CCN(CC)S(=O)(=O)N1CCC(C(=O)NC(C)CCc2ccccc2)CC1 (stereo not given) | -1.06% |
| Cc1cccc(CS(=O)(=O)c2ncc(Cl)c(C(=O)Nc3ccc(F)cc3)n2)c1 | 27.3% |
| Cc1cccc(OCC(O)CN2CCN(CCN3C(=O)c4cccc5cccc(c45)C3=O)CC2)c1C (stereo not given) | 1.57% |
| COc1ccc(C(=O)NCC2CCCCC2)cc1S(=O)(=O)N1CCCC1 | 0.47% |

| Compound | activation |
| --- | --- |
| Cc1cc2oc(C(=O)Nc3c(C)n(C)n(-c4ccccc4)c3=O)c(C)c2cc1Cl | 81% (active) |
| COc1ccc(OC)c(CNC(=O)CCc2nc(-c3cccs3)no2)c1 | 61.3% (active) |
| CCOC(=O)C1(Cc2ccccc2C)CCCN(C(=O)c2ccc(COC)o2)C1 (stereo not given) | 20.8% |
| CCn1c(CN2C(=O)CSc3ccccc32)n[nH]c1=S | 1.51% |
| COc1cccc(CNS(=O)(=O)c2ccc3c(c2)N(C(C)=O)CCS3)c1 | 7.96% |
| CC(C)c1ccc(Nc2ncccc2C#N)cc1 | 56.8% (active) |
| COc1cccc(-c2cc(C(=O)N3CCN(c4ccccc4OC)CC3)no2)c1 | 2.67% |
| COc1ccc(-c2nc(-c3ccccc3)no2)c(OC)c1 | 70.8% (active) |
| Cc1cc2ncn(CCCCOc3ccccc3)c2cc1C | -0.22% |
| Cc1noc(C)c1C(=O)Nc1ccccn1 | 4.67% |
| Cc1nc(SCC(=O)NC2CCCCC2C)c(C#N)c(C)c1C (stereo not given) | -1.86% |
| CCOc1c2ccc(C(=O)NC3CCCc4ccccc43)cc2nn1CC (stereo not given) | 7.2% |
| CCNC(=O)c1cnn(-c2ccccc2)c1-c1ccccc1 | 0.69% |
| NC(=O)N/N=C\c1cccs1 | -0.87% |
| C[C@@H](Nc1nc(-c2ccccc2)nc2c1oc1ccccc12)C(=O)O | 16.4% |
| CCCn1c(=O)c(C(=O)Nc2cc(C)ccn2)c(O)c2ccccc21 | 7.05% |
| O=C(OCC(=O)N1CCN(C(=O)c2ccco2)CC1)c1cccc(O)c1 | 4.27% |
| O=C(/C=C/c1ccc(Cl)cc1)NCCCn1ccnc1 | 7.43% |
| CS(=O)(=O)c1ccc2nc(NC(=O)c3ccc(Cl)nc3)sc2c1 | -5.2% |
| COC(=O)[C@]1(Cc2ccccc2)N[C@H](CN(C)S(=O)(=O)c2ccc(OC(F)(F)F)cc2)[C@@H]2C(=O)N(C)C(=O)[C@@H]21 | -1.46% |
| COCC1CCCN(Cc2cn[nH]c2-c2cc3ccccc3o2)C1 (stereo not given) | 4.44% |
| O=[N+]([O-])c1ccc2[nH]c3c(c2c1)CCCC3O (stereo not given) | -1.41% |
| Cc1ccc(C(=O)NNC(=O)c2cc3cc4ccccc4nc3s2)cc1 | 64% (active) |
| C/C(=N/NC(=O)c1ccc(Br)o1)c1ccc(C)o1 | 52.7% (active) |
| Cc1ccc(/C([O-])=C(/C(=S)NCc2ccco2)[n+]2ccccc2)cc1[N+](=O)[O-] | 2.88% |
